# In the library only some 19% were active in any assay of this set; here they are far more common.
# DT40 TDP1 CPT – DT40-hTDP1 cell growth loss with CPT. chicken DT40 Tdp1-/-;hTDP1 cells + 20 nM CPT, ATP luminescence, 48 h. Potency, µM (top dose mostly 46.2 µM), without a hit: at the highest dose activity change, negative = growth inhibition, usual class: inhibitors. 420,000 tested, 12% active; note: potency is the fitted concentration of half-maximal effect; % is set by controls: 0 for no effect and ±100 for the full control effect; nearly all actives have a fitted effect of over 55% in size
#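 Chicken DT40 Tdp1-/- cells complemented with human TDP1, 400 cells/well, exposed to compounds plus 20 nM camptothecin for at least 48 h at 37 C; viability read as ATP content by CellTiter-Glo luminescence.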
# SW480 rereplic – inducers of DNA re-replication in SW480 colon cancer cells; SW480 DNA re-replication, Hoechst DNA content imaging, 48 h; Potency, µM (series often up to 46.1 µM), without a hit: at the top dose re-replication activation, most hits filed as activators; 340,000 tested, 1.8% active; AID 624297; note: potency is the fitted concentration of half-maximal effect; % of control where 0% means no effect; nearly all actives have a fitted effect of over 55% in size
#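 Readout is total intensity of Hoechst-stained nuclei, excited at 405 nm and collected at 500-530 nm. Compound treatment lasted 48 hr at 37 C in 5% CO2 before staining.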
# DT40 TDP1 no CPT – qHTS for Inhibitors of human tyrosyl-DNA phosphodiesterase 1 (TDP1): qHTS in cells in absence of CPT; DT40 Tdp1-/- hTDP1 cells, no CPT, ATP luminescence, 48 h; Potency, µM (series often up to 46.2 µM), for the others: top-dose activity change, negative = growth inhibition, most hits filed as inhibitors; 420,000 tested, 15% active; note: potency is the fitted concentration of half-maximal effect; % is set by controls: 0 for no effect and ±100 for the full control effect; nearly all actives have a fitted effect of over 55% in size
#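 No-CPT arm: Tdp1-/-;hTDP1 DT40 cells (400/well) plus compounds, incubated ≥48 hr at 37 °C. Readout CellTiter-Glo luminescence.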
# MCF10A rereplic – DNA re-replication induction in MCF 10a cells; MCF 10A DNA re-replication, Hoechst nuclear intensity, 48 h; Potency, µM (series often up to 46.1 µM), for the others: top-dose activity, positive = re-replication, usual class: activators; 350,000 tested, 2.9% active; AID 624296; note: potency is the fitted concentration of half-maximal effect; % of control where 0% means no effect; nearly all actives have a fitted effect of over 50% in size
# IL-1B inflam inh – blocks inflammasome-driven IL-1 beta release. THP-1 LPS/ATP IL-1B secretion, AlphaLISA, 16 h; stronger effect = lower value. activity change, % at 57.5 µM. 360,000 tested, 4.7% active; in the data active = activity change below about -50%; inconclusive = mostly about -30% to -49%; note: % is set by controls: 0 for no effect and ±100 for the full control effect
#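 THP-1 cells pretreated 1 hr with compounds (up to 57.5 uM final), then stimulated with LPS (250 ng/mL final) plus ATP (1.25 mM final); secreted IL-1B measured by AlphaLISA after 16 hr, decreased signal indicating inhibition.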
# Chronic BCR inh – chronic active BCR signaling inhibition; ABC-DLBCL IkBa-CBG/CBR reporter, luminescence ratio, 4 h; Potency, µM (titrated, usually from 46.1 µM), for the others: at the highest dose activity change, negative = inhibition, usual class: inhibitors; 340,000 tested, 0.05% active; active = well fitted inhibition curve with a large enough effect in the signal ratio, with a control signal flat, not every such curve was filed as active; inconclusive = small, poorly fitted or top-dose-only effect, or effect the other way, or a change in a side signal; the % refers to the signal ratio;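 note: potency is the fitted concentration of half-maximal effect; plate controls were basal doxycycline-induced cells for no effect and cells given 10 µM MG132 for full effect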
#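 Compounds up to 46 uM were incubated four hours with TMD8 cells whose green CBG68 luciferase is fused to IkappaBalpha; red CBR luminescence normalised the signal, and concentration-effect curves were fitted to fusion, red and ratio data.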
# * marks the source's active call; other numbers are inactive results; u = inconclusive; x = no result shown; [ ] = remark or other dose. Unless noted, calls come from the whole dose curve; as a rule, active = well fitted curve in the direction sought with a large enough effect; inconclusive = small, poorly fitted or top-dose-only effect, or another doubt; inactive = no such curve, though single readings can be large; an effect the other way counts as inactive or inconclusive.
SMILES,DT40 TDP1 CPT,SW480 rereplic,DT40 TDP1 no CPT,MCF10A rereplic,IL-1B inflam inh,Chronic BCR inh
CNC1CCc2cc(OC)c(OC)c(OC)c2-c2ccc(OC)c(=O)cc21 (centres undefined),x,0.12µM*,x,0.075µM*,x,x
O=C(O)C1CCC(NSc2ccccc2[N+](=O)[O-])CC1 (centres undefined),2.9µM*,u,2.6µM*,2%,-10,u
COc1ccc(CN2C(=O)c3cccnc3C2=O)cc1S(=O)(=O)NC(C)C,-4%,-19%,16%,-5%,0,0%
COc1ccc(-c2cn3c(n2)sc2cc(C(=O)Nc4cccc(SC)c4)ccc23)cc1,5.2µM*,x,6.5µM*,x,x,x
O=C(CN(C(=O)c1csnn1)c1ccccc1C(F)(F)F)NC1CCCCC1,6%,-9%,-17%,-4%,40,0%
O=[N+]([O-])c1cccc(-c2csc(N/N=C/c3cccc(O)c3)n2)c1,u,u,21µM*,u,-168*,8%
C[C@@H]1CN([C@@H](C)CO)C(=O)Cc2cc(NC(=O)Nc3ccc(C(F)(F)F)cc3)ccc2O[C@@H]1CN(C)S(=O)(=O)c1ccc(Cl)cc1,u,6%,15µM*,u,u,5%
Oc1c(C2=NCCNC(C(F)(F)F)=C2)ccc2ccccc12,-8%,2%,-24%,-17%,-109*,-8%
Cc1ccc(Oc2c(C=O)c3ccccc3n2C)cc1,3.3µM*,2%,u,13%,-18,-7%
COc1ccccc1C1CN(CCNC(=O)[C@@H]2CSC(=O)N2)Cc2ccccc2O1 (some centres undefined),-1%[9.04 µM],x,-16%,x,x,x
CCNc1ncc2nc(-c3ccc(OC)cc3)c(=O)n(Cc3cccc(OC)c3)c2n1,-5%,x,-6%,x,x,x
COC(=O)[C@H](CC(C)C)N(Cc1ccccc1)S(=O)(=O)N(Cc1ccccc1)[C@@H](CC(C)C)C(=O)OC,21µM*,-5%[9.22 µM],12µM*,u,7,2%
CCN(CC)S(=O)(=O)c1cccc(-c2nnc(SCc3ncc(-c4ccccc4)o3)n2C)c1,u,-2%,18µM*,1%,0,u
COc1ccc(C(=O)Nc2ccc(N3CCCC3)cc2)cc1OC,u,4%,u,u,-27,u
Cn1c(-c2ccccc2)c(Sc2ccccc2)c2cc(-c3ccc4[nH]ccc4c3)ccc21,u,x,-27%,x,32,x
COc1ccc(/C=C/c2c([N+](=O)[O-])c(=O)n(C)c(=O)n2C)cc1O,-29%,u,u,4%,-83*,u
CCCn1c(=O)c(C(=O)NCCc2ccc(OC)c(OC)c2)c(O)c2ccccc21,u,-4%,u,1µM*,14,1%
CCCCCCCCN1C(=O)[C@H](CC(=O)NCCCOCCCC)C[C@@]2(C(=O)OC)CC(C)(C)CC=C12,u,x,15µM*,x,-11,x
Cc1nc2cc(-c3ccccc3)nn2c(C)c1CCC(=O)Nc1ccc(F)cc1F,10µM*,x,12µM*,x,x,x
COc1cc(N=C2C(=O)N3c4c(cccc42)C(C)=CC3(C)C)cc(OC)c1,6.5µM*,21µM*,5.2µM*,16%,-14,8%
CS(=O)(=O)Nc1cccc(-c2ccc3ncnc(Nc4ccccc4)c3c2)c1,u,x,21µM*,x,x,x
CCc1ccc(-n2nc(C)c3c(C)cc(=O)n(CC(=O)NCc4ccc(C)cc4)c32)cc1,-29%,x,u,x,x,x
CCCCCCCCN1C(=O)[C@H](CC(=O)N2CCSCC2)C[C@@]2(C(=O)OC)CCCCC=C12,u,x,u,x,-68*,x
COc1ccc(C(CNC(=O)c2cccc(S(=O)(=O)Nc3ccccc3OC)c2)N2CCCC2)cc1 (centres undefined),u,u,u,3%,u,u
CC(=O)COC(=O)C1=NN(c2ccccc2)C(=O)CC1,-1%,1%,-2%,-22%,5,u
SMILES,DT40 TDP1 CPT,SW480 rereplic,DT40 TDP1 no CPT,MCF10A rereplic,IL-1B inflam inh,Chronic BCR inh
C/C(=N\Nc1ccc([N+](=O)[O-])cc1)c1ccc(N)cc1,-9%,29%,-25%,u,-2,-2%
C=CCSc1nc(-c2ccccc2)c(C#N)c(=O)[nH]1,-10%,-3%,1%,2%,21,19%
Cn1c(=O)c([N+](=O)[O-])c(NCc2ccccc2Cl)c2ccccc21,-5%,-5%,u,4%,-79*,1%
O=C(CN1CCC(n2nnc3cc(F)ccc32)CC1)NCc1ccco1,-24%,1%,-1%,3%,10,-7%
O=C(NCc1cccc(Br)c1)C1CC(c2cc(C(F)(F)F)cc(C(F)(F)F)c2)=NO1 (centres undefined),-33%,1%,-7%,0%,17,x
CCCCCCc1ccc(N2C[C@H](CCCCC)[C@@H](CC(=O)NCc3ccccc3)C2=O)cc1,14µM*,-1%,18µM*,0%,-13,-3%
COc1ccc(C(=O)Nc2ccc3[nH]ccc3c2)cc1,u,u,26µM*,u,-16,x
Oc1c(Br)cc(Br)cc1/C=N/Nc1ccc(Cl)nn1,u,u,2.9µM*,u,-15,3%
COc1cc(/C=N/NC(=O)c2ccc3nc[nH]c3c2)cc(OC)c1OC,3%,12%,-2%,0%,-67*,u
O=S(=O)(c1ccccc1)N1CCC2(CCN(c3ccc(-c4ccccc4)cc3)CC2)CC1,u,x,-6%,x,x,x
Cn1cc(/C=N\NC(=O)c2cccs2)c2ccccc21,-2%,25%,12%,u,18,u
COCCNC(=O)CSc1nc(-c2ccccc2)[nH]c1-c1ccc(OC)cc1,-22%,x,u,x,x,x
Cc1cc(C)c(C(=O)NCCCN2CCOCC2)c(C)c1,4%,2%,14%,-4%,-1,-1%
CCN(CC)CCNC(=O)c1ccc(NC(=O)c2ccc3c(c2)CCC3)cc1,-13%,18µM*,-17%,15%,-13,-5%
CCCn1c(C)cc(/C=C(\C#N)C(=O)OCC(=O)NC(=O)NCC)c1C,-12%,1%,-27%,-1%,-16,-17%
